Results reported in the supplement of paper PMC4166925.
± gives the standard deviation of the averaged measurements. Whole data set: some 33,000 sequences, median “E-score (dimensionless, -0.5 to 0.5)” near -0.046, cut for the highest 2% near 0.36. This is one part of a sample in which the highest values are shown more often than they occur.

What follows are sequences tested on T1, SpTbr T-box DNA-binding domain (GST fusion) (assay: PBM E-score of 8-mer (E-score (dimensionless, -0.5 to 0.5)); Tbr is Tbrain of the sea star Patiria miniata (Pm) or the sea urchin Strongylocentrotus purpuratus (Sp); higher = stronger binding preference). Conditions: the construct has about 5 more residues each side.
T1 sequence: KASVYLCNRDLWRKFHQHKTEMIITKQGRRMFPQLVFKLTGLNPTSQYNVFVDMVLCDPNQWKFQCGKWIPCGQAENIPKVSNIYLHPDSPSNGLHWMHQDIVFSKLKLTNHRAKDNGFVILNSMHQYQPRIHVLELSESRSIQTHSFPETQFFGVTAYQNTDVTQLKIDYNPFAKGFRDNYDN
Procedure: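 Universal protein-binding microarray (Agilent AMADID 016060, 60-bp probes with a 35-bp variable region) incubated with 200 nM GST-fused Strongylocentrotus purpuratus Tbr T-box DNA-binding domain (residues 362-554) in PBS pH 7.5. Scored for every ungapped 8-mer (given with its reverse complement) as E-score (range -0.5 to 0.5; >0.45 counts as bound) and Z-score of median probe intensity. Two replicate arrays (datasets 1 and 2).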
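Further: protein at 200 nM in PBS on universal double-stranded arrays.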

In order of rising “PBM E-score of 8-mer” value:
1. AATACTGG  -0.329 ± 0.041
2. GGACCTCC  -0.327 ± 0.017
3. AGACCTCT  -0.281 ± 0.035
4. AAGACCTT  -0.259 ± 0.0063
5. ATTAAGAA  -0.254 ± 0.043
6. AACCTCAG  -0.244 ± 0.045
7. AGGACTAT  -0.234 ± 0.035
8. TATTTGAA  -0.214 ± 0.013
9. GCCCGACC  -0.213 ± 0.054
10. GGGTTAAA  -0.213 ± 0.063
11. TAACCGAA  -0.212 ± 0.034
12. CAATTGAG  -0.2 ± 0.036
13. AGGCCTAT  -0.196 ± 0.034
14. GAACGAGC  -0.187 ± 0.063
15. GGCAGGGA  -0.182 ± 0.062
16. CTGGGACC  -0.174 ± 0.015
17. TATATCAA  -0.174 ± 0.03
18. CCCCTAAG  -0.17 ± 0.067
19. CCTAACCG  -0.163 ± 0.039
20. CGGCCGAA  -0.16 ± 0.027
21. CTAGGTTA  -0.16 ± 0.08
22. GACCTCCC  -0.159 ± 0.12
23. AACCTCAA  -0.158 ± 0.018
24. TAACCTCA  -0.153 ± 0.018
25. AAATGGTA  -0.152 ± 0.041
26. ACGCATGG  -0.144 ± 0.018
27. CCGCAGAC  -0.143 ± 0.042
28. CCAGCTTC  -0.142 ± 0.058
29. AACCTCCA  -0.135 ± 0.018
30. AACCTAAG  -0.133 ± 0.0067
31. TACCTCAA  -0.13 ± 0.045
32. TACCCGGA  -0.128 ± 0.15
33. GAGCCCCA  -0.124 ± 0.065
34. GGACTTGA  -0.12 ± 0.047
35. CGGGGGAC  -0.117 ± 0.088
36. AGTTGGCC  -0.112 ± 0.0038
37. CCCCAAAA  -0.112 ± 0.042
38. CGAAGACC  -0.109 ± 0.036
39. ACTCTTAG  -0.106 ± 0.0089
40. CTAGTTTC  -0.105 ± 0.053
41. GAGTTGGA  -0.0967 ± 0.023
42. AACCTCCC  -0.0867 ± 0.0052
43. CAGACCTG  -0.0842 ± 0.0016
44. AGGTTTAA  -0.0723 ± 0.017
45. TAACCTGA  -0.0659 ± 0.025
46. AACTCTGA  -0.0644 ± 8.5e-05
47. ACTGAGGA  -0.0611 ± 0.02
48. ATCCCAGA  -0.0492 ± 0.043
49. GGAGGGTA  -0.0485 ± 0.045
50. AGGTTGAT  -0.0456 ± 0.014
51. AGCGGGCA  -0.0395 ± 0.016
52. CCAATAAC  -0.0379 ± 0.13
53. CGAGCACA  -0.0373 ± 0.063
54. CCTAGGCC  -0.0372 ± 0.013
55. TACCTCCA  -0.0368 ± 0.093
56. CAATAGAC  -0.0363 ± 0.07
57. CTCCTCAG  -0.0357 ± 0.025
58. ACTCTTAT  -0.0294 ± 0.038
59. CACAGCAG  -0.0256 ± 0.044
60. CGATACAG  -0.0251 ± 0.13
61. CCACTTAG  -0.0238 ± 0.042
62. AACCTAAC  -0.0237 ± 0.04
63. TGAAACCA  -0.0205 ± 0.016
64. CACGGTTA  -0.0116 ± 0.056
65. ATAGGGAG  -0.00632 ± 0.036
66. GATTTTCC  -0.00302 ± 0.027
67. GCATGCTA  0.00793 ± 0.094
68. AGGTGCCC  0.00863 ± 0.0099
69. AACCTCCG  0.0095 ± 0.07
70. AAGACCTC  0.00991 ± 0.032
71. CCCTATCA  0.0101 ± 0.042
72. CTACGCGA  0.0131 ± 0.01
73. ATAGATCG  0.0137 ± 0.011
74. ACCCGAGA  0.0223 ± 0.0071
75. CCACTGCG  0.0281 ± 0.049
76. AAACCTCG  0.0284 ± 0.048
77. CGAAAACG  0.0298 ± 0.05
78. TGACCTCA  0.0321 ± 0.076
79. ATTGTGGA  0.0374 ± 0.11
80. GATCAATA  0.0446 ± 0.036
81. CGCCACAG  0.0527 ± 0.03
82. CGAACAGA  0.0582 ± 0.028
83. GTATGCAC  0.0616 ± 0.043
84. TACACCAA  0.0641 ± 0.095
85. AGAGTGTA  0.0671 ± 0.0042
86. CAACAAGG  0.0674 ± 0.0062
87. GGCCACAA  0.0675 ± 0.11
88. GACGTGCA  0.0705 ± 0.07
89. CGCAAGAC  0.07366 ± 4.2e-05
90. CGCCACAA  0.0762 ± 0.081
91. ATAGTGTA  0.0763 ± 0.038
92. GGTTATAC  0.0871 ± 0.041
93. CGGCGATA  0.094 ± 0.028
94. AGACCTCA  0.1 ± 0.022
95. GTTTAGCA  0.102 ± 0.11
96. AGCTGCCA  0.111 ± 0.099
97. ACTCTTCG  0.113 ± 0.071
98. TACACCGA  0.118 ± 0.1
99. AACACCGG  0.118 ± 0.015
100. CGGTGCCA  0.119 ± 0.02
101. ACGATCAC  0.119 ± 0.031
102. CCCCTCCG  0.119 ± 0.066
103. TTCGCCAA  0.124 ± 0.054
104. GCGTGCCA  0.128 ± 0.01
105. GACCTCAC  0.137 ± 0.049
106. CCTTCACC  0.14 ± 0.013
107. ACGCCAAC  0.144 ± 0.021
108. CCACTTAC  0.161 ± 0.0085
109. CCACCTCA  0.172 ± 0.067
110. CACACCGG  0.175 ± 0.059
111. AACCTCAC  0.182 ± 0.034
112. ACGTGCCG  0.199 ± 0.058
113. GCACTTAC  0.208 ± 0.017
114. GCAATCGC  0.212 ± 0.0066
115. TCTTAACA  0.214 ± 0.041
116. ACCACCTG  0.224 ± 0.037
117. AACACCGA  0.228 ± 0.03
118. CTCGCTAA  0.232 ± 0.043
119. AACACCGT  0.243 ± 0.091
120. ATCTTCAC  0.267 ± 0.02
121. ATAGTGTC  0.272 ± 0.07
122. CCTTCACG  0.278 ± 0.019
123. CCCACCTA  0.282 ± 0.013
124. TGTCAAAA  0.289 ± 0.021
125. CACACCGA  0.291 ± 0.036
126. AACACCGC  0.299 ± 0.018
127. ACGCCTCT  0.30412 ± 0.00015
128. AGCCACAC  0.311 ± 0.049
129. ACTTCACG  0.312 ± 0.018
130. CACCTAAA  0.3188 ± 0.00098
131. ACGCCTCA  0.331 ± 0.01
132. ACACTTAA  0.336 ± 0.027
133. CGGTGCGA  0.339 ± 0.0046
134. GCACCTCA  0.343 ± 0.02
135. ACTTCACA  0.357 ± 0.02
136. AGAGTGTC  0.359 ± 0.0099
137. ACGTGCCA  0.361 ± 0.033
138. GTGTGCGA  0.361 ± 0.0042
139. TGCGAGAA  0.36401 ± 0.00027
140. CGCCACAC  0.3647 ± 0.0013
141. ACGCCTCG  0.373 ± 0.019
142. GGGTGCCA  0.3739 ± 0.003
143. CACCTCAA  0.375 ± 0.024
144. AGAGTGTG  0.375 ± 0.022
145. CACCTCAG  0.376 ± 0.0075
146. TACACCTA  0.377 ± 0.0086
147. ACACTTAG  0.383 ± 0.038
148. CACCTAAG  0.383 ± 0.019
149. TCACCTCA  0.387 ± 0.0086
150. CACCTAAC  0.387 ± 0.018
151. CACCTCCA  0.3876 ± 0.00048
152. ATAGTGTG  0.388 ± 0.026
153. CACCTCCC  0.389 ± 0.017
154. GGCCACAC  0.3886 ± 0.00083
155. TCTTCACA  0.395 ± 0.015
156. GCACCTCC  0.396 ± 0.013
157. ACACTTAC  0.4 ± 0.024
158. ACACTTAT  0.402 ± 0.0068
159. CCTTCACA  0.404 ± 0.0071
160. AGGTGCCG  0.421 ± 0.0055
161. CACCTCAC  0.444 ± 0.012
162. CACCTCCG  0.4516 ± 0.0039
163. ACACCTCA  0.4607 ± 0.0039
164. AACACCTA  0.4609 ± 0.0024
165. AGGTGCCA  0.46212 ± 0.00034
166. AACACCTG  0.463 ± 0.0057
167. GGGTGCGA  0.4746 ± 0.00052
168. ACACCTCT  0.479 ± 0.0083
169. CACACCTG  0.479 ± 0.0072
170. AACACCTT  0.479 ± 0.0049
171. ACACCTCG  0.4804 ± 0.0036
172. AACACCTC  0.481 ± 0.0063
173. CACACCTA  0.4806 ± 0.0011
